Some test systems named below: NCI-H23 lung; NCI-H226 lung; NCI-H322M lung; HOP-62 NSCLC; NCI-H460 lung; HOP-92 NSCLC; NCI-H522 lung; A549/ATCC NSCLC; 786-0 renal; COLO 205 colon; DU-145 prostate; K-562 leukemia; MALME-3M melanoma; MDA-MB-231 breast; RXF 393 renal; SF-268 CNS; SF-295 CNS; SF-539 CNS; UACC-257 melanoma; M14 melanoma.
Assay in all cases: NCI-60 one-dose screen, 48 h (100 = growth as untreated, 0 = no growth, -100 = all killed)
Common to all, as to conditions: 10 µM unless noted

This is an account of results in PubChem BioAssay (NCI).

Compounds without any hit were thinned out: in the full panel of roughly 83,000, 20% have a hit.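 Percent growth is the endpoint: 0 to 100 indicates growth inhibition (40 means 60% inhibition), 0 means no net growth, and negative values indicate cell death.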 A number with no mark means an inactive call. The source made the active and inactive calls. How the source made its calls: active means growth percent below 10; inactive means the rest.

As to `CN1CCN(Cn2nc(-c3cc(Cl)cc(Cl)c3Cl)n(/N=C/c3ccc(Cl)cc3)c2=S)CC1`, the growth with NCI-H23 lung was 92.5%; in the assay with NCI-H226 lung, 104%; in the assay with NCI-H322M lung it was 67.6%; with HOP-62 NSCLC, 95%; in the assay with NCI-H460 lung, 106%; with HOP-92 NSCLC, 43.7%. In addition, the growth was 91.1% with NCI-H522 lung; 94% with A549/ATCC NSCLC; 89.1% in the assay with 786-0 renal; 118% in the assay with COLO 205 colon; 102% in the assay on DU-145 prostate; 73.9% in the assay with K-562 leukemia. The growth in the assay on MALME-3M melanoma was 101%; in the assay with MDA-MB-231 breast it was 83.8%; in the assay with RXF 393 renal it was 89.6%; with SF-268 CNS, 117%; in the assay with SF-295 CNS, 102%; with SF-539 CNS it was 108%. Further, the growth was 93.6% in the assay on UACC-257 melanoma and 96% with M14 melanoma.
On to `Nc1nc2ccc(CNc3ccc(C(=O)NC(CC(=O)O)C(=O)O)cc3)cc2c(=O)[nH]1` (configuration not stated), for which the growth in the assay with NCI-H23 lung is 31.7%; with NCI-H226 lung it was 57.4%; in the assay on NCI-H322M lung, 55.7%; in the assay with HOP-62 NSCLC, 26.5%; with NCI-H460 lung it was 24.4%; with HOP-92 NSCLC, 64.1%. Also, the growth with NCI-H522 lung is -0.0288% (active); in the assay with A549/ATCC NSCLC, 11%; in the assay on 786-0 renal it was 7.57% (active); in the assay on COLO 205 colon, 85.4%; in the assay on DU-145 prostate, 44.9%; with K-562 leukemia it was 12.2%. Also, the growth with MALME-3M melanoma is 71.7%; with MDA-MB-231 breast, 120%; with SF-268 CNS it was 40.1%; in the assay on SF-295 CNS, 29.8%; in the assay with SF-539 CNS, 38.4%; in the assay on UACC-257 melanoma, 42.3%. The growth with M14 melanoma is 32.8%.
For `CCN(CC)CCN1C(=O)c2c(c3c4ccccc4[nH]c3c3[nH]c4ccccc4c23)C1=O`, the growth is 85.6% in the assay on NCI-H23 lung; 86.6% with NCI-H226 lung; 66.6% with NCI-H322M lung; 64.7% in the assay with HOP-62 NSCLC; 69% in the assay with NCI-H460 lung; 86.4% in the assay on HOP-92 NSCLC. Besides, the growth with NCI-H522 lung is 69.4%; with A549/ATCC NSCLC, 82.2%; in the assay on 786-0 renal, 83.6%; in the assay on COLO 205 colon it was 75.8%; in the assay on DU-145 prostate, 105%; with K-562 leukemia, 17.8%. Moreover, the growth in the assay on MALME-3M melanoma is 86.1%; in the assay on MDA-MB-231 breast it was 83.8%; in the assay on RXF 393 renal it was 83.6%; in the assay on SF-268 CNS it was 87.3%; in the assay on SF-295 CNS it was 84.7%; in the assay on SF-539 CNS, 88.8%. The growth is 105% in the assay with UACC-257 melanoma and 79.5% in the assay with M14 melanoma.
Take `CCOC(=O)c1cnc2c(OC)ccc(OC)c2c1Cl`: the growth with NCI-H23 lung was 110%; with NCI-H226 lung it was 113%; in the assay with NCI-H322M lung, 120%; with HOP-62 NSCLC, 101%; in the assay on NCI-H460 lung it was 108%; in the assay with HOP-92 NSCLC it was 98.5%. Moreover, the growth was 120% in the assay with NCI-H522 lung; 97.3% with A549/ATCC NSCLC; 117% with 786-0 renal; 117% in the assay on COLO 205 colon; 118% in the assay on DU-145 prostate; 116% in the assay on K-562 leukemia. The growth with MALME-3M melanoma was 98.3%; in the assay on MDA-MB-231 breast, 128%; in the assay with RXF 393 renal, 115%; with SF-268 CNS it was 98.9%; in the assay on SF-295 CNS, 110%; with SF-539 CNS it was 104%. Further, the growth is 101% in the assay on UACC-257 melanoma and 106% with M14 melanoma.
For `COc1cc(NC(=O)C#Cc2ccccc2)c(OC)cc1Cl`, the growth in the assay on NCI-H23 lung was 57.8%; in the assay with NCI-H226 lung, 64.7%; in the assay on NCI-H322M lung, 93.2%; in the assay on HOP-62 NSCLC, 77.6%; with NCI-H460 lung, 17.8%; in the assay on HOP-92 NSCLC it was 78.5%. Also, the growth is 39.2% with NCI-H522 lung; 59.5% with A549/ATCC NSCLC; 35.1% in the assay on 786-0 renal; 64.6% with COLO 205 colon; 83.6% in the assay on DU-145 prostate; 20.6% in the assay on K-562 leukemia. Besides, the growth in the assay with MALME-3M melanoma is 61.4%; in the assay with MDA-MB-231 breast, 26.6%; in the assay with RXF 393 renal, 83.5%; with SF-268 CNS, 39.8%; in the assay on SF-295 CNS it was 75.1%; in the assay with SF-539 CNS, 66.6%. The growth with UACC-257 melanoma is 89.2%; with M14 melanoma it was 49.8%.
As for `Cc1ccc(-c2cc(-c3nnc(SCC(=O)c4ccccc4)o3)c3ccccc3n2)cc1`, the growth with NCI-H23 lung is 97.1%; in the assay with NCI-H226 lung it was 94.5%; in the assay on NCI-H322M lung, 90.3%; in the assay on HOP-62 NSCLC it was 108%; in the assay on NCI-H460 lung, 98.3%; in the assay with HOP-92 NSCLC, 96.6%. Also, the growth was 87.7% with NCI-H522 lung; 91.4% with A549/ATCC NSCLC; 92.8% in the assay with 786-0 renal; 111% with COLO 205 colon; 95.2% in the assay with DU-145 prostate; 93.2% in the assay on K-562 leukemia. The growth with MALME-3M melanoma was 107%; in the assay with MDA-MB-231 breast, 117%; in the assay on SF-268 CNS, 88.9%; with SF-295 CNS it was 99.1%; in the assay on SF-539 CNS it was 94.2%; with UACC-257 melanoma, 114%. The growth in the assay with M14 melanoma was 97.2%.
In the case of `Nc1c(C(=O)O)[nH]c(=O)[nH]c1=O`, the growth was 103% with NCI-H23 lung; 93.8% in the assay with NCI-H226 lung; 102% with NCI-H322M lung; 108% in the assay on HOP-62 NSCLC; 104% in the assay with NCI-H460 lung; 104% in the assay on HOP-92 NSCLC. Besides, the growth in the assay with NCI-H522 lung is 84.3%; in the assay on A549/ATCC NSCLC, 71.9%; in the assay on 786-0 renal, 104%; with COLO 205 colon, 115%; in the assay with DU-145 prostate, 110%; with K-562 leukemia, 86.9%. The growth in the assay on MALME-3M melanoma is 110%; in the assay on RXF 393 renal, 93.5%; in the assay with SF-268 CNS, 98.7%; in the assay with SF-295 CNS it was 99.7%; in the assay with SF-539 CNS, 103%; in the assay on UACC-257 melanoma, 75.7%. Moreover, the growth in the assay with M14 melanoma is 103%.
